# HP1b binding inh = blocks HP1-beta chromodomain binding to methylated histone tails; AlphaScreen HP1-beta / biotin-H3K9me3 peptide binding; Potency, µM (series often up to 114 µM), for inactives: top-dose activity change, negative = inhibition, hits mostly inhibitors; 390,000 compounds, 0.56% hits; AID 540317; further: nearly all actives have a fitted effect of over 70% in size
#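 AlphaScreen: HP1-beta (50 nM) preformed 30 min with biotin-H3(1-18)K9me3 peptide (50 nM) in PBS pH 7.4, 0.01% Tween-20. Compound added for 30 min at RT, then streptavidin donor/nickel chelate acceptor beads (10 ug/mL) for 30 min.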
# G9a inh = blocks human histone lysine methyltransferase G9a. AID 504332. 350,000 compounds, 8.8% hits. Potency, µM (highest dose often 102 µM), inactives show top-dose activity, negative = inhibition, actives largely listed as inhibitors. G9a H3K9 monomethylation, AlphaScreen, 2 h. Q96KQ7; further: on the % scale 0 is the no-effect control and ±100 the full control effect; nearly all actives have a fitted effect of over 75% in size
#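 Quantitative HTS format: methyltransferase activity on a biotin-tagged H3K9 peptide is measured by AlphaScreen, using a rabbit anti-monomethyl-H3K9 antibody with streptavidin donor and anti-IgG acceptor beads. Final levels are 20 nM enzyme, 500 nM peptide, 20 uM SAM; 2 h RT.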
# JMJD2A Tudor = blocks the human JMJD2A Tudor domain | 390,000 compounds, 4.4% hits | AlphaScreen JMJD2A-Tudor / H3K4me3 peptide binding | AID 504339 | O75164 | Potency, µM (top dose mostly 114 µM), for inactives: at the highest dose activity change, negative = inhibition, hits mostly inhibitors; further: on the % scale 0 is the no-effect control and ±100 the full control effect; nearly all actives have a fitted effect of over 50% in size
# 12-LOX inh = ALOX12 (human) lipoxygenase inhibition; purified 12hLO, xylenol orange hydroperoxide absorbance; Potency, µM (highest dose often 108 µM), without a hit: at the top dose activity change, negative = inhibition, actives largely listed as inhibitors; 580,000 compounds, 1.1% hits; AID 1671190; further: on the % scale 0 is the no-effect control and ±100 the full control effect
# Target sequence (P18054 whole entry, looked up): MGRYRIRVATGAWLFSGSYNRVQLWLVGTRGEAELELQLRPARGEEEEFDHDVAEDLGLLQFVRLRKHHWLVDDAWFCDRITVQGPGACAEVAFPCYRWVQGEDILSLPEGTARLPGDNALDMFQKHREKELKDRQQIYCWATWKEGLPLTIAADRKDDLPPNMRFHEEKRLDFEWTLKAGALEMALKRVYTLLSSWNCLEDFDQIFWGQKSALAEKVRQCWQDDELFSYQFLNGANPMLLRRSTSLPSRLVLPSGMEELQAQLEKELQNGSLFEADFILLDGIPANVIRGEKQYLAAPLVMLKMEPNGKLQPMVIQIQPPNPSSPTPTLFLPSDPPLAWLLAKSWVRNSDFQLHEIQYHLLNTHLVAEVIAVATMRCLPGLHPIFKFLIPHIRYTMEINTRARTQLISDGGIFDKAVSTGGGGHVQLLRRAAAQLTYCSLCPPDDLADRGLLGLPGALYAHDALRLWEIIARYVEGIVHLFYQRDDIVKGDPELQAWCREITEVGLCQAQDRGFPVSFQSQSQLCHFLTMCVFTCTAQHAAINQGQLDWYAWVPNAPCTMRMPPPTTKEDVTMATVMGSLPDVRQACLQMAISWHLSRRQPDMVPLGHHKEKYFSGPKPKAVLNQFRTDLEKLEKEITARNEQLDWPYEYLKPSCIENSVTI
#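 Purified human 12hLO at 150 nM in 25 mM Hepes, 0.01% Triton X-100, pH 7.0, preincubated 15 min at room temperature with compound. Reaction started with 40 uM arachidonic acid, 30 min at room temperature. Hydroperoxide measured by Fe-xylenol orange, 573/405 nm absorbance ratio.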
# BAZ2B inh = BAZ2B (human) inhibition. Potency, µM (doses to about 114 µM), for inactives: at the top dose activity change, negative = inhibition, actives largely listed as inhibitors. 360,000 compounds, 4.4% hits. Q9UIF8. AlphaScreen BAZ2B-H3K14Ac peptide displacement; further: on the % scale 0 is the no-effect control and ±100 the full control effect; nearly all actives have a fitted effect of over 60% in size
#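 Complex of BAZ2B and biotin-H3K14Ac (50 nM apiece) forms over 30 min at RT, then faces library compounds up to 110 uM for another 30 min; AlphaScreen beads added, 20 min dark incubation, luminescence read.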
# PLK1 PBD block = PLK1 (human) polo-box domain binding inhibition. P53350. Plk1 PBD binding of FITC phosphopeptide, fluorescence polarization. Potency, µM, for the others: max response, negative = inhibition, actives largely listed as inhibitors. 360,000 compounds, 2.8% hits; further: series mostly up to about 57 µM; on the % scale 0 is the no-effect control and ±100 the full control effect; nearly all actives have a fitted effect of over 65% in size
# Numbers without * were called inactive; ? = inconclusive; . = no result given; ! = a repeat was not active; [ ] = dose if it differs, or a comment. Rows were chosen to be rich in hits. Some 9% of all compounds tested hit in one or more screens of this group. The call rests on the fitted dose curve; in most records, active means well fitted curve in the direction sought with a large enough effect; inconclusive means small, poorly fitted or top-dose-only effect, or another doubt; inactive means no such curve, though single readings can be large; an effect the other way counts as inactive or inconclusive. Potency means the concentration at half of the fitted maximal effect.
SMILES,HP1b binding inh,G9a inh,JMJD2A Tudor,12-LOX inh,BAZ2B inh,PLK1 PBD block
COc1cc(/C=C2/SC(=S)N(Cc3ccccc3)C2=O)ccc1OCC(=O)O,-12%,5%[0.501 µM],?,28%,56µM*,?
CCC1(C)OC(c2ccccc2)=C/C(=C/C=C2C(=O)NC(=O)NC2=O)O1 (stereo unspecified),-5%,50µM*,?,2%,40µM*,38%
COc1ccccc1N1CCN(Cc2ccc(Br)cc2)CC1,21%,?,-33%,-12%,?,-7%
c1ccc([Se]c2c(-c3ccccc3)[se]c3ccccc23)cc1,.,85%[59 µM],.,.,.,.
Brc1ccc2c(c1)C(OC1CN3CCC1CC3)c1ccccc1CS2 (stereo unspecified),6%,16µM*,-35%,?,-37%,-7%
COC(=O)[C@@H]1C[C@]2(C(=O)O)c3ccccc3N(OOSc3ccccc3)[C@@H]2N1C(=O)OC,43%,.,-6%,5%,.,4%
C[Se]C[C@H](N)C(=O)O,.,0.63µM*,.,?,.,.
CCOC(=O)c1c(NC(=O)c2c(N)n(CCCOC)c3nc4ccccc4nc23)sc2c1CCCC2,-10%,4%,-14%,8%,-31%,-7%
COc1ccccc1N1CCN(Cc2ccccc2Cl)CC1,-45%,14µM*,3.2µM*,-15%,35µM*,0%
S=c1[nH]nc(C2CC2)n1Cc1ccco1,8%,2.5µM*,22µM*,?,1%,?
CCC12CN3CCN(CC(C3)C1O)C2 (stereo unspecified),34%,1%[59 µM],-5%,-8%,2%,-1%
Cc1cc(C(=O)C[N+]23CCN(CC2)CC3)c(C)n1-c1ccc(Br)cc1,4%,?,-19%,-6%,79µM*,-3%
O=C1Nc2ccccc2Sc2ccccc21,37%,20%,-9%,?,-12%,3%
CC1CN(O)C2CCc3nonc3C12O (stereo unspecified),17%,?,-11%,0%,-4%,-15%
COC(=O)C1=C(c2ccc(OC)c(OC)c2)C[C@@H]2CC[C@H]1N2C(=O)NCCc1ccccc1,51%,-11%[2.33 µM],-4%,9%,4%,2%
CCCCCCOc1ccc(CN2CCN(CC)CC2)cc1,0%,56µM*,-31%,?,?,2%
Cc1cccc(OP(=O)(Oc2ccccc2)OC(c2ccccc2)C(F)(F)F)c1 (stereo unspecified),183%,252%,57%,-30%,250%,5%
CCC(COC(=O)c1cc(OC)c(OC)c(OC)c1)(c1ccccc1)N(C)C (stereo unspecified),-7%,-45%[2.33 µM],50µM*!,-7%,-38%,-16%
COc1ccccc1CC(=O)N1CCN(CCc2ccccc2)CC1,9%,19%,-19%,-29%,-17%,-22%
CC(C)(C)OC(=O)NNC(=S)NC1CCCCC1,29%,25µM*,-3%,-2%,-16%,-13%
C[C@H]1O[C@@H](O[C@H]2CC[C@]3(C=O)[C@H]4CC[C@]5(C)[C@H](C6=CC(=O)OC6)CC[C@]5(O)[C@@H]4CC[C@]3(O)C2)C[C@H](O)[C@@H]1O,.,.,.,12%,.,.
CC/C(=N\NC(=O)Nc1ccccc1)c1c(O)n(Cc2ccccc2)c(=O)[nH]c1=O,40%,-22%,-27%,?,-2%,0%
Cc1ccc(-c2nc(CS(=O)CC(=O)NC3CCCC(C)C3C)c(C)o2)cc1 (stereo unspecified),29%,35µM*,-21%,-7%,-19%,-20%
CCCC[N+]12CCC(CC1)C(=C(c1ccccc1)c1ccccc1)C2,?,10µM*,?,?,50µM*,?
O=C(O)c1cc[c]([Hg][Cl])cc1,?,1µM*!,0.89µM*,.,1.3µM*,0.24µM*
SMILES,HP1b binding inh,G9a inh,JMJD2A Tudor,12-LOX inh,BAZ2B inh,PLK1 PBD block
O=C(Nc1nccs1)[C@H]1CN2CC[C@H]1C[C@@H]2Cn1cc(C2(O)CCCCC2)nn1,.,.,.,6%[176 µM],.,.
O=C(NCc1ccccc1)[C@H]1CN2CCC1C[C@@H]2Cn1cc(CCO)nn1 (stereo partly specified),.,.,.,13%[176 µM],.,.
Cc1cccc(-n2c(-c3ccco3)nc3ccccc3c2=O)c1C,18%,?,-17%,1%,1%,0%
O=Nc1c(O)c2ccccc2c2ccccc12,?,.,56µM*,-4%,.,-1%
COc1ccc(CN2CCN(C(=O)Cc3ccccc3)CC2)c(OC)c1,?,20µM*,2µM*,-19%,56µM*,-2%
CCOC(=O)[C@]12Cc3cc(OC)ccc3[C@H]1N(Cc1ccccc1)C(=O)c1ccccc12,38%,.,-12%,3%,.,-13%
CN(C)CCc1c[nH]c2cccc(O)c12,.,.,.,18%[176 µM],.,.
COc1ccc(CNCCc2c[nH]c3ccccc23)c(OC)c1C,?,16µM*,5.6µM*,?,56µM*,-9%
Clc1ccc(CNCCc2ccc3c(c2)OCO3)cc1,-2%,79µM*,25µM*,4.5µM*,45µM*,-25%
CC(=O)C1C2c3ccccc3OC1(C)N=c1s/c(=C/c3cnn(C)c3)c(=O)n12 (stereo unspecified),31%,-4%,-6%,0%,-3%,-4%
c1ccc(-c2ccc(-c3n(-c4ccccn4)c4ccccc4[n+]3-c3ccccn3)cc2)cc1,31%,35µM*,?,?,?,-7%
COc1ccc(-n2c(/C=C/c3ccc(O)cc3)nc3ccccc3c2=O)cc1,52%,86%,-10%,0%,3%,11%
C[C@](N)(CCP(=O)(O)O)C(=O)O,-15%,14µM*!,4µM*,?,?,-9%
CC/C(=C(\c1ccc(O)cc1)c1ccc(OCCN(C)C)cc1)c1ccccc1,-21%,?,56µM*,?,45µM*,0%
CC(C)(C)NC(=O)Cn1cc(C(=O)c2ccccc2F)c2ccccc21,74%,8%,2%,0%,8%,-17%
COc1ccc2[nH]c(C)c(CCNCc3ccc(F)cc3F)c2c1,.,.,.,1µM*,.,.
COC(=O)C1=Nc2ccccc2/C1=C\c1c(O)n(-c2ccc(OC)cc2)c(=O)[nH]c1=O,10%,9%[12.7 µM],?,?,79µM*,3.4µM*
c1ccc2c(CN3CCCCCCC3)c[nH]c2c1,-9%,?,28µM*,?,-5%,-2%
COCCCNC(=O)Cn1cc(/C=C2\C(=O)NC(=O)N(c3ccccc3F)C2=O)c2ccccc21,34%,?,-11%,.,-30%,?
Nc1ccc(N2CCN(Cc3ccccc3Cl)CC2)c(Cl)c1,?,?,-8%[11.4 µM],1%,45µM*,-18%
Cc1ccc(N2C(=O)NC(=O)C3(Cc4ccccc4N4CCCC43)C2=O)cc1 (stereo unspecified),33%,8.9µM*,-27%,?,-2%,-7%

# Compound activity from PubChem BioAssay.
